# PubChem BioAssay AID485297 (National Center for Advancing Translational Sciences (NCATS), 2010)
# Screen size: about 320,000 compounds; about 9,100 (2.8%) were called active. Roughly 3% stayed inconclusive and do not appear here. The entries come from a sample that favours actives as a whole. A number with no mark means an inactive call. Calls follow the shape of the dose curve; as a rule, active = well fitted activation curve with a large enough effect; inconclusive = small, poorly fitted or top-dose-only effect; inactive = no such curve, though single readings can be large or run the other way.
# Experiment: qHTS Assay for Rab9 Promoter Activators; also: nearly all actives have a fitted effect of over 60% in size; as to activation, negative = inhibition: % of control where 0% means no effect
# Details: Huh7 Rab9 promoter-luciferase reporter, luminescence, 24 h; series mostly up to 9.22 µM; activation, negative = inhibition: at the top concentration
# From the text: NIH Chemical Genomics Center [NCGC] NIH Molecular Libraries Probe Production centers Network [MLPCN] MLPCN Grant: MH089537-01 Assay Submitter (PI): Yiannis A. Ioannou NCGC Assay Overview: Niemann Pick Type C (NPC) is a rare neurodegenerative lipidosis that is characterized by lipid storage in the endosomal/lysosomal system. Treatment modalities for this devastating disease are currently non-existent due to the severe obstacles associated with accessing the central nervous system with proteins or genes (Ioannou, 2000). We have developed a new paradigm, termed "Orphan Receptor Bypass Therapy" (ORByT), to address these disorders. This paradigm posits the existence of endogenous "suppressor" proteins whose expression can dramatically improve LSD pathogenesis. The goal is the identification/discovery of small chemical compounds that can modulate the expression of these proteins and provide a new treatment modality for these devastating disorders. One such protein whose overexpression reverses aspects of the NPC phenotype is Rab9. We have developed and optimized a cell based luciferase reporter assay in 1536 well format for the identification of up-regulators of the Rab9 promoter.
# The Rab9 promoter is cloned in front of the luciferase reporter gene, therefore […] promoter activation results in luciferase expression. Frozen stock of the Rab9 promoter transfected Huh7 cells were obtained from the laboratory of Dr. Yiannis Ioannou (The Mount Sinai School of Medicine, New York, NY). Cells were propagated and maintained at NCGC in medium containing RPMI-1640 supplemented with 10% FBS, 2mM L-glutamine, and 50ug/ml penicillin/streptomycin. Cells were harvested in and plated for assays in OP-MEM I reduced-serum medium supplemented with 10% FBS. The Amplite luciferase reporter gene assay kit was purchased from ABD Bioquest and prepared/stored according to manufacturers recommendations. qHTS Assay Setup: 1.Dispensed 5ul of Huh7 cells stably expressing Rab9-luciferase at a density of 1500 cells per well 1536-well plates. 2.Incubate cells at 37C, 5% CO2, and 95% humidity for 2 hours. 3.Transferred 23nl per well of compound in DMSO solution. 4.Incubated at 37C, 5% CO2, and 95% humidity for 24 hours. 5.Dispensed 3ul per well of Amplite reagent(ABD Bioquest) per well. 6.Incubate at ambient for 10 minutes. 7.Read using the luminescence protocol on the ViewLux plate reader (Perkin Elmer).
# Potency is read from the fitted curve at half-maximal effect.
SMILES,"activation, negative = inhibition",Potency
COc1ccc(C(=O)NCc2ccc(Cl)cc2)cc1S(=O)(=O)N1CCCC1,-4.13%,–
O=C(CNC(=O)c1ccccc1F)c1ccc(Br)cc1,–,1260 nM (active)
COc1ccc(C(=O)NNC(=O)c2cnccn2)cc1[N+](=O)[O-],0.405%,–
CC1(C)O[C@@H]2[C@H](O1)[C@@H](COS(=O)(=O)O)O[C@H]2n1cnc2c(=O)[nH]cnc21,-4.21%,–
O=C(COC(=O)CNC(=O)C1CCCCC1)Nc1cccc(F)c1,1.46%,–
O=C(Nc1cccc(Cl)c1)Nc1nnc(-c2ccccc2)o1,-0.239%,–
O=C(Nc1ccnc(-c2ccncc2)n1)c1cccs1,-2.43%,–
c1ccc(CN2CCC(N=C3NN=C(c4ccc5c(c4)OCCO5)CS3)CC2)cc1,12.9%,–
Nc1c(C(=O)c2cccs2)sc2nsc(SCCN3CCCCC3)c12,–,2510 nM (active)
Cc1ccc(S(=O)(=O)NCCNC(C)c2ccc(Br)cc2)cc1 (stereo not drawn),-8.2%,–
Cc1ccc(C)c(C(=O)COC(=O)Cn2[nH]c(=O)c3ccccc3c2=O)c1,0.526%,–
O=C(/C=C/c1cnc2ccccc2n1)NC1CCCCCC1,–,3160 nM (active)
O=C(NNC(=O)c1cccc(S(=O)(=O)Nc2ccc(Cl)cc2)c1)c1ccc(=O)[nH]c1,-0.571%,–
Cc1cccc(-c2oc3ccc(-c4ccc5c(c4)OCO5)cc3c2C#Cc2cncn2C)c1,-5.09%,–
CC(=O)NC1C(Oc2ccc(C)cc2)OC2COC(c3ccco3)OC2C1O (stereo not drawn),-3.88%,–
CC(OC(=O)/C=C/c1ccccc1)C(=O)Nc1ccc(C(N)=O)cc1 (stereo not drawn),-1.88%,–
CCC1=NN2C(=N)/C(=C/c3cc(C)n(-c4ccccc4)c3C)C(=O)N=C2S1,-0.946%,–
O=C(N/N=C/c1ccc2c(c1)OCO2)C(=O)N1CCCC1,–,2820 nM (active)
Cc1ccc(Nc2nnc(SCC(=O)c3cc4ccccc4o3)s2)cc1C,4.96%,–
COC(=O)c1cc(Oc2ccc(S(=O)(=O)N3CCOCC3)cc2[N+](=O)[O-])cc(C(=O)OC)c1,-6.91%,–
Cc1cccc(NC(=O)c2ccc3ccccc3n2)n1,–,3160 nM (active)
Cc1ccc(-n2c(C)cc(C(=O)CN3C(=O)C(=O)N(C4CCCC4)C3=O)c2C)cc1,0.731%,–
COCC1CCCN(Cc2nc(-c3ccc4c(c3)OCO4)no2)C1 (stereo not drawn),–,3160 nM (active)
CCOC(=O)CN(C(=O)CN1CCOCC1)c1ccc(Br)cc1,3.24%,–
Cc1ccc(-c2nc(C#N)c(NCCCn3ccnc3)o2)cc1,–,3980 nM (active)
CS(=O)(=O)N1CCN(c2cccc(Cl)n2)CC1,-4.47%,–

SMILES,"activation, negative = inhibition",Potency
CC(=O)Nc1ccc(-c2csc(NC=C3C(=O)OC(C)(C)OC3=O)n2)cc1,25.5%,–
CSCCC(NC(=O)c1ccccc1)C(=O)N1CCN(Cc2ccc(Cl)cc2)CC1 (stereo not drawn),-0.803%,–
COc1ccc(CCNC(=O)COC(=O)Cc2cccc(F)c2)cc1,-4.5%,–
CCOC(=O)c1sc(NC(=O)C2CSC3(C)CCC(=O)N23)nc1C (stereo not drawn),-6.76%,–
CC(=NCC1CCCO1)c1c(O)[nH]c(=O)[nH]c1=O (stereo not drawn),13.7%,–
CC(=O)NC12CC3CC(C1)CC(C(=O)N1CCN(S(=O)(=O)c4cccs4)CC1)(C3)C2,-2.99%,–
CCCn1nc(C(=O)NNC(=O)CCOc2ccccc2OCC)c2ccccc2c1=O,-1.1%,–
N/C(=N\OC(=O)c1cc(-c2ccccc2)nc2ccccc12)c1ccncc1,-0.274%,–
O=C(Nc1ncccc1O)c1ccc(S(=O)(=O)N2CCCCCC2)cc1,29.2%,–
O=C(c1ccc(F)cc1)N1CCC(n2nnc3ccccc32)CC1,–,1120 nM (active)
CCn1c(SCC(=O)Nc2nccs2)nnc1-c1ccncc1,-6.47%,–
O=C(NCc1cccnc1)c1cccc(-c2cc3ccccc3oc2=O)c1,-2.68% [at 1.84 µM],–
Cc1cccc(-n2cnc(C(=O)NNC(=S)Nc3ccccc3)c2)n1,2.6%,–
O=C(CNC(=O)c1ccccc1Br)NCCSc1ccc(Br)cc1,-4.71%,–
CC1(NC(=O)CCS(=O)(=O)c2ccc(Cl)cc2)CCS(=O)(=O)C1 (stereo not drawn),-0.164%,–
CCc1nnc(NC(=O)c2cc(S(=O)(=O)N3CCCCC3)ccc2C)s1,-0.0747%,–
Cc1ccc(OCC(=O)Nc2ccccc2C(=O)NC2CC2)cc1,-0.812%,–
COc1ccc2c(c1)[C@H]1[C@H](CO2)[C@H](c2ccccc2)[C@]2(C)C(=O)Nc3cc(F)c(F)cc3C(=O)N12,-9.74%,–
Cc1ccc(SCCC(=O)Nc2cc(C)on2)cc1,0.952%,–
CCS(=O)(=O)Nc1cccc(-c2cc(-c3ccccc3)c3cc(C)ccc3n2)c1,-3.65%,–
CCCOC(=O)Nc1ccccc1C(N)=O,5.54%,–
N#Cc1ccc(OCC(=O)NC(=O)NC2CCS(=O)(=O)C2)cc1 (stereo not drawn),-2.91%,–
Cc1ccn(-c2cccc(-n3ccc(C)n3)n2)n1,–,2820 nM (active)
O=C(Nc1ccon1)c1cccc(Cl)c1,-2.87%,–
Cc1cc(C(=O)COc2ccc(Br)cc2F)c(C)n1C1CC1,18.2%,–
COc1cc(OC)cc(C(=O)Nc2nnc(SCC(=O)NCC3CCCO3)s2)c1 (stereo not drawn),1.89%,–

SMILES,"activation, negative = inhibition",Potency
CCc1c(C)nc2cc(C)[nH]n2c1=O,1.24%,–
CCC[C@H]1CCCC/C=C\CCCC(=O)OCCN1C(=O)OC(C)(C)C,-5.47%,–
Cc1ccc(S(=O)(=O)Nc2nc(C)cc(N/N=C/c3ccc(O)cc3)n2)cc1,2.57%,–
O=C(COC(=O)c1ccccn1)NNC(=O)c1ccc([N+](=O)[O-])cc1,-4.35%,–
COc1ccc(Cl)cc1NC(=O)CN(C)CC(=O)Nc1ccc2c(c1)OCO2,0.254%,–
Cc1ccc(-n2nc3ccc(NC(=O)/C=C/c4ccco4)cc3n2)cc1C,15.4%,–
CCN(CC(=O)Nc1ccc(OC)cc1)C(=O)c1ccc(=O)n(Cc2ccccc2)n1,1.5%,–
Cc1cc(OCc2cc(C(=O)NCc3cc(C(C)C)no3)no2)cc(C)c1Cl,–,1000 nM (active)
COC(=O)c1cc(-c2cccs2)nc2ccccc12,-3.27% [at 1.84 µM],–
CC(=O)/C(C)=N/O,3.38% [at 46.1 µM],–
CCCCN(C(=O)C1CCC1)c1c(N)n(Cc2ccccc2)c(=O)[nH]c1=O,-2.45%,–
CN(CC(=O)Nc1ccc(Cl)cc1)CC(=O)Nc1cccc2ccccc12,-4.32%,–
CN(C)/C=C/C(=O)c1ccccc1F,7.12%,–
c1ccc(Nc2nc(-c3ccncc3)cs2)nc1,–,1580 nM (active)
CCn1c(=N)n(CC(=O)c2cccc(OC)c2)c2ccccc21,–,3160 nM (active)
NC(=O)c1ccsc1NC(=O)c1ccco1,3.95%,–
Cc1ncc(CO)c(/C=N/NC(=O)c2cccc(S(=O)(=O)N3CCCC3)c2)c1O,-4.79%,–
O=C(Nc1nc(-c2ccc(-c3ccccc3)cc2)cs1)c1cnccn1,15%,–
CCOC(=O)/C(C#N)=C/c1ccc(N2CCN(Cc3ccccc3)CC2)cc1,-0.0089%,–
Cc1ccc(C(=O)NNC(=O)c2cc3cc4ccccc4nc3s2)cc1,1.92%,–
COc1cc(OC)cc(-c2nc(=S)n3ccsc3n2)c1,17.6%,–
CCN(CC)S(=O)(=O)c1ccc(CNC(=O)CN2C(=O)NC3(CCc4ccccc43)C2=O)cc1 (stereo not drawn),-4.71%,–
CC1CCCN(c2ccc(C(=O)NCCc3ccccc3)cn2)C1 (stereo not drawn),–,2510 nM (active)
COc1ccc(CNC(=O)CNC(=O)c2sc3ccccc3c2Cl)cc1OC,10.1%,–
O=C(COc1cccc(-n2cnnn2)c1)NCCC1=CCCCC1,-3.87%,–
Cc1ccc(-n2cc3ccc([N+](=O)[O-])cc3n2)cc1,–,355 nM (active)

SMILES,"activation, negative = inhibition",Potency
COc1cc([N+](=O)[O-])ccc1NC(=O)COC(=O)CCOc1ccc(C)cc1,-12.9%,–
CC1CN/C(=C\C(=O)c2ccc(Br)cc2)C(=O)N1 (stereo not drawn),–,501 nM (active)
CC1CCCCC12NC(=O)N(CC(=O)OCC(=O)NCc1ccc(F)cc1)C2=O (stereo not drawn),-4.59%,–
CC(NC(=O)CN(C)S(=O)(=O)c1ccc(F)cc1)C1CC2CCC1C2 (stereo not drawn),-1.63%,–
CC(C)Oc1ccc(S(=O)(=O)N2CCOCC2)cc1NC(=O)C1CCCC1,-0.79%,–
CC(NC(=O)c1ccc(S(=O)(=O)Nc2ccccc2)cc1)c1ccc(S(N)(=O)=O)cc1 (stereo not drawn),4.87%,–
O=C(OCc1nnc(-c2ccccc2)o1)c1ccc2c(c1)C(=O)N(CCc1ccccc1)C2=O,-10.1%,–
FC(F)(F)Oc1ccc(-c2cn3cccnc3n2)cc1,–,2510 nM (active)
CS(=O)(=O)N1CCc2nc(-c3ccccc3)sc2C1,–,1580 nM (active)
O=C1C2C3C=CC(C3)C2C(=O)N1c1ccc(-c2nc3ccccc3c(=O)o2)cc1 (stereo not drawn),3.04%,–
O=C(COC(=O)c1ccc(Oc2ccccc2)cc1)Nc1nnc(-c2ccccc2)o1,-3.52%,–
CSc1ccc(C#N)cc1NC(=O)c1cccc(Cl)c1,-1.51%,–
C=CCn1c(=NC(=O)c2cccs2)sc2cc(NC(C)=O)ccc21,–,3980 nM (active)
C=CCn1c(SCC(=O)Nc2ccc(NC(C)=O)cc2)nc2sc(C)c(C)c2c1=O,-8.33%,–
COc1ccccc1/C=C/C(=O)OCC(=O)NC1CCCCCC1,-1.16%,–
COc1ccc(/C=N/Nc2nc3ccccc3o2)cc1OC,–,1000 nM (active)
CC(=O)c1cccc(S(=O)(=O)N2CCC(n3nnc4cc(F)ccc43)CC2)c1,-2.95%,–
O=C(Nc1cc(Cl)ccc1N1CCOCC1)c1ccc(N2CCCC2=O)cc1,0.25%,–
COc1ccc(/C=N/NS(=O)(=O)c2ccc(NC(C)=O)cc2)cc1,-2.84%,–
S=C(NCc1cccnc1)Nc1ccc(Cl)cc1Cl,2%,–
CCN(CC)c1ccc(NC(=O)c2ccc(Cl)nc2)cc1,-25.6%,–
O=C(NCc1ccccc1CN1CCCC1)C1CCN(S(=O)(=O)c2ccc(Cl)cc2)CC1,-2.56%,–
O=C(Nc1ccc(NC(=O)c2ccccc2F)cc1)c1ccccc1F,3.15%,–
CCN(CC)C(CNC(=O)CSc1nnnn1-c1cccc(F)c1)c1ccco1 (stereo not drawn),-6.55%,–
Cc1ccc(CNC(=O)CC(NC(=O)c2ccccc2)c2ccccc2)cc1 (stereo not drawn),10.4%,–
